Compound activity from PubChem.
CHT allo act: human CHT allosteric activation; Q9GZV3; CHT-expressing cells, membrane potential dye, choline EC20; hits give high values; LV-AA mutant CHT in HEK293 cells; B-score at 10 µM; 310,000 tested, 0.49% active; AID 488977;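 active = initial fluorescence not abnormally high and integrated response B-score, plate-corrected, over 3 SD above library mean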
CHT inh: inhibits the human high affinity choline transporter; Q9GZV3; CHT-expressing cells, membrane potential dye, choline response; hits give low values; B-score at 10 µM; 310,000 tested, 0.86% active;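 active = B-score over 3 SD under the library average, and starting fluorescence ratio not unusually high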;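 note: choline stimulus applied at its EC90 after an EC20 pre-addition; B-score computed on integrated fluorescence ratio after choline addition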
ALR H2O2 inh: blocks human ALR sulfhydryl oxidase activity; purified ALR, DTT oxidation, H2O2 HRP-luminol luminescence; inhibition, % (concentration not given with the values); 290,000 tested, 3.8% active;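 active = mean replicate inhibition above about 79%, with every replicate also reaching it, limit read from the data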
Target sequence (P55789 whole entry, looked up): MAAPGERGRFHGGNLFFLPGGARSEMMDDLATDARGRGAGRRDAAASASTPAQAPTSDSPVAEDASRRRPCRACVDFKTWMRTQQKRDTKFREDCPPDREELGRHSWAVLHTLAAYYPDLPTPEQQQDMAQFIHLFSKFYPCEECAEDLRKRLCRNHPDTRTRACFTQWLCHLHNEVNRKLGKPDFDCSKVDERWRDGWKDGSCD
PREPL inhibitor: inhibitors of human prolyl oligopeptidase-like enzyme PREPL | Q4J6C6 | recombinant PREPL, fluorescence polarization activity-based probe | inhibition, % at 5.96 µM | 320,000 tested, 0.68% active; in the data active = inhibition above about 43%
AI-2 QS modul: Vibrio harveyi AI-2 quorum sensing modulation | activity change, % at 7.5 µM | Vibrio harveyi JMH597 AI-2 luminescence/OD600 ratio, 9 h; hits give low values; strain lacks LuxN and CqsS sensors; 0 = neutral-control median | 300,000 tested, 0.4% active; in the data active = activity change below about -75%, passing the limit was not always enough;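 note: luminescence divided by OD600 gain over 9 h not by final OD600 alone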
CHT activ conf: human CHT activation, confirmatory screen | shares compounds with CHT allo act | activation, % at 10 µM | CHT-expressing cells, membrane potential dye fluorescence (FDSS); % of choline EC20–EC90 response window; HEK293 expressing CHT LV-AA mutant; choline added at its EC20 | 2,500 tested, 91% active | AID 504833;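 active = primary screen active, with duplicate mean activation above negative control mean plus 3 SD, cut at about 11% in these data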
HEK293 MP dye: CHT activator counter-screen hit in parental HEK293 cells | shares compounds with CHT allo act | membrane potential dye fluorescence (FDSS); measured after EC20 choline addition | 2,500 tested, 62% active | ratio readout change at 10 µM, hits read low | AID 623908;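 active = duplicate-averaged ratio beyond 3 SD from buffer wells, up or down, though filed actives are nearly all decreases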
Large screens that a line does not name were inactive (follow-up assays come after a bar, where shown); ! = not confirmed by another sample. In the library only some 5% were active in any assay of this set; here they are far more common.

Cc1cc(C)cc(NC(=O)CSc2nnc(-c3cc(C)[nH]n3)n2N)c1	none
CCN(CC(=O)Nc1ccccc1C(F)(F)F)C(=O)CCOc1ccc(C)cc1	none (no result: ALR H2O2 inh) | CHT activ conf inactive | HEK293 MP dye inactive
COC(=O)c1ccccc1NC(=O)CSc1nc(NC(=O)c2ccccc2)c2c(C)c(C)oc2n1	CHT allo act 8.4 | CHT activ conf inactive | HEK293 MP dye inactive
O=C(O)CCc1c(C(=O)O)[nH]c2ccccc12	none
CCOC(=O)c1c(C)n(-c2ccc(OC)cc2)c2ccc(O)c(CN(C)C)c12	CHT allo act 6.5 | CHT activ conf inactive | HEK293 MP dye -26
CC(C)CC(c1nnnn1C(C)C)N1CCN(c2cccc(Cl)c2)CC1 (stereo unspecified)	none | CHT activ conf 26 | HEK293 MP dye inactive
CC1=CC(=Nc2c(C)n(C)n(-c3ccccc3)c2=O)C=CC1=O	none (no result: ALR H2O2 inh)
CCCn1c(=N)c(C(=O)NC2CCCC2)cc2c(=O)n3cccc(C)c3nc21	none
N#Cc1c(N)oc(-c2ccco2)c1-c1ccco1	CHT allo act 8.2 | CHT activ conf 10 | HEK293 MP dye inactive
COCCNC(=O)c1cc2c(=O)n(C)c3ccccc3c2n1C	none
COc1ccccc1-n1c(-c2ccccc2)c[n+]2c1CCc1ccccc1-2	CHT allo act 11.3! | CHT activ conf 32.3 | HEK293 MP dye inactive
CCCn1cc(CN2CCC(n3nccc3NC(=O)c3ccccc3)CC2)c(C)n1	none
Cc1cc(Cn2ccnc2)c(C)cc1Cn1ccnc1	none | CHT activ conf 45 | HEK293 MP dye -41
Cc1ccnc(NC(=O)C(C)N2C(=O)c3ccccc3S2(=O)=O)c1 (stereo unspecified)	CHT allo act 10 | CHT activ conf inactive | HEK293 MP dye inactive
CC(C)(C)C1CCC2(CC1)NC(=S)N(c1ccccc1)N2 (stereo unspecified)	none
Cc1nnc(SCC(=O)Nc2ccc(S(=O)(=O)N3CCCC3)cc2)n1N	none
COc1ccc(/C=C/C(=O)NC(C)CCc2ccccc2)cc1OC (stereo unspecified)	none
CC(C)CCn1c(=O)c2ccccc2n2c(CCC(=O)NCC3CCCO3)nnc12 (stereo unspecified)	none
CSc1nc(NCCCO)c2c3c(sc2n1)CN(C)CC3	none (no result: ALR H2O2 inh) | CHT activ conf 41 | HEK293 MP dye -47
Cc1c(C(=O)N/N=C/c2cccnc2)sc(=S)n1C	none | CHT activ conf 41 | HEK293 MP dye -41
COc1ccc(-c2cn(-c3ccc(OC)cc3)c3[n+]2-c2ccccc2CC3)cc1	CHT allo act 9.5 | CHT activ conf 53 | HEK293 MP dye inactive
O=C(NCc1ccco1)c1ccc2c(c1)N(Cc1ccc(Cl)cc1)CCS2	none
Cc1nc2c3ccccc3nc(NNC(=O)CCC(=O)N3CCN(c4ccccc4F)CC3)n2n1	none
COC(=O)N1CCN(c2ccc(C)cc2)C(C)C1 (stereo unspecified)	none (no result: ALR H2O2 inh)
O=C(N/N=C/c1cccs1)c1cc(-c2ccncc2)nc2ccccc12	none (no result: ALR H2O2 inh) | CHT activ conf 44 | HEK293 MP dye inactive
Cc1cc(C)nc(NC(=O)c2cnc3sccn3c2=O)n1	CHT allo act 9.1 | CHT activ conf 52 | HEK293 MP dye -51
COc1ccc(/C=C/C(=O)NC(C)CCc2ccccc2)cc1 (stereo unspecified)	none | CHT activ conf 35 | HEK293 MP dye inactive
COc1ccc(C(CC(=O)N2CCCC(C)C2)c2c(OC)cc(OC)c3c(-c4ccccc4)cc(=O)oc23)cc1 (stereo unspecified)	none | CHT activ conf inactive | HEK293 MP dye inactive
COc1ccc(NC(=O)C(c2ccccc2)N2CCN(c3ccccn3)CC2)cc1Cl (stereo unspecified)	CHT allo act 7.9 | CHT activ conf 22 | HEK293 MP dye inactive
Cc1ccc(C(=O)N2N=C3c4ccccc4S(=O)(=O)N3[C@H]2N(C)C)cc1	none
CC1(C)C(=O)NCCN1C(=O)c1ccc2nc(Cc3ccccc3F)oc2c1	none
Cc1ccc(-n2c(SCCN)nnc2-c2cccc(C)c2)cc1	none | CHT activ conf 17 | HEK293 MP dye inactive
COc1ccc(C2SCC(=O)N2c2ccc(C)cc2)cc1 (stereo unspecified)	none (no result: PREPL inhibitor)
O=c1[nH]c(=O)c2nnc(N/N=C/c3ccccc3F)nc2[nH]1	none
CCOC(=O)c1ccc2c(c1)n(CCCS(=O)(=O)[O-])c(/C=C/c1ccc(Cl)cc1)[n+]2CC	CHT allo act 11 | CHT activ conf 71 | HEK293 MP dye -86
Cc1cc(C(=O)COC(=O)c2n[nH]c(=O)c3ccccc23)c(C)n1C(C)C	none (no result: CHT allo act, CHT inh, AI-2 QS modul)
CCN(CC)S(=O)(=O)c1cnccc1N1CCN(c2cccc(Cl)c2)CC1	CHT allo act 9.3 | CHT activ conf 13 | HEK293 MP dye inactive
Cc1c2cccn2cc[n+]1C	CHT allo act 6.6 | CHT activ conf 58 | HEK293 MP dye -53
Cn1c(C(=O)NCCCN2CCc3ccccc3C2)cc2c(=O)n(C)c3ccccc3c21	none | CHT activ conf 25 | HEK293 MP dye -27
CCOC(=O)C[C@H]1c2ccccc2S(=O)(=O)N1Cc1cccc(C(F)(F)F)c1	none | CHT activ conf 17 | HEK293 MP dye inactive
COCCNC(=O)CN(Cc1ccccc1)C(=O)CCC(=O)Nc1nccs1	none
CCCCCn1c2c(c(=N)c3ccccc31)CCC2	CHT allo act 6.7 | CHT activ conf 41 | HEK293 MP dye -65
CCCCc1n(CC(=O)c2ccc(Cl)cc2)c2ccccc2[n+]1C	none | CHT activ conf 14 | HEK293 MP dye inactive
CCC(CC)COC(=O)C(C#N)c1nc2ccccc2nc1N1CCN(CC)CC1 (stereo unspecified)	none | CHT activ conf 32 | HEK293 MP dye -37
COc1cc(C2C(C#N)=C(N)N(N(C)C)C3=C2C(=O)CC(C)(C)C3)cc(OC)c1OC (stereo unspecified)	none
COc1ccc(C(=O)OCC(=O)Nc2ccc(Cl)c(C(F)(F)F)c2)c(OC)c1OC	CHT allo act 7.6 | CHT activ conf inactive | HEK293 MP dye inactive
CC(C)CN(C(=O)c1ccc(F)cc1F)c1c(N)n(CC(C)C)c(=O)[nH]c1=O	none (no result: AI-2 QS modul)
C=CCN1C(=O)C(CC(=O)O)SC1=Nc1ccc(C(=O)O)cc1 (stereo unspecified)	none
CCC(CO)Oc1cc(NC(=O)c2ccccc2)c2ncn(C(C)C)c2c1 (stereo unspecified)	none (no result: CHT allo act, CHT inh, AI-2 QS modul)
COc1ccc(/C=C/C(=O)NCCCc2ccccc2)cc1	CHT allo act 6.6 | CHT activ conf 38 | HEK293 MP dye inactive
